The panel holds about 83,000 compounds, 20% with a hit somewhere; the sample as a whole holds those more often.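 A percent growth of 40 corresponds to 60% growth inhibition; 0 means no net growth; -100 means all cells died. Active threshold: below 10.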 Unmarked numbers belong to inactive results. The source made the active and inactive calls.
Legend:
Experiment in all cases: NCI-60 one-dose screen, 48 h (100 = growth as untreated, 0 = no growth, -100 = all killed)
Details in all cases: 10 µM unless noted
[1] = tested on: SR leukemia
[2] = tested on: RPMI-8226 leukemia
[3] = tested on: OVCAR-8 ovarian
[4] = tested on: OVCAR-5 ovarian
[5] = tested on: SK-OV-3 ovarian
[6] = tested on: IGROV1 ovarian
[7] = tested on: OVCAR-3 ovarian
[8] = tested on: HS 578T breast
[9] = tested on: NCI/ADR-RES ovarian
[10] = tested on: T-47D breast
[11] = tested on: BT-549 breast
[12] = tested on: MDA-MB-435 melanoma
[13] = tested on: SW-620 colon
[14] = tested on: MCF7 breast
[15] = tested on: HCT-116 colon
[16] = tested on: HCC-2998 colon
[17] = tested on: KM12 colon
[18] = tested on: OVCAR-4 ovarian

SMILES	growth [1]	growth [2]	growth [3]	growth [4]	growth [5]	growth [6]	growth [7]	growth [8]	growth [9]	growth [10]	growth [11]	growth [12]	growth [13]	growth [14]	growth [15]	growth [16]	growth [17]	growth [18]
C(=Nc1ccc(-c2ccc(N=Cc3ccccc3)cc2)cc1)c1ccccc1	86.3%	103%	109%	116%	103%	87.6%	111%	82.1%	101%	107%	97.5%	107%	106%	89.9%	100%	110%	107%	
CCN(CC)c1ccc(/C=N/N=C(N)N)cc1	27.6%	3.74% (active)	62.6%	79.8%	37.6%	63.3%		55.3%	93%	63.4%	51.5%	-23% (active)	19.3%	15.4%	32.5%	85.5%	25.2%	
COc1ccc(-c2cc(C(=O)Nc3ccc(C)cc3)nc3[nH]c(=O)sc23)cc1	76.8%	47.2%	77.1%	100%		70.3%	80.1%	74.1%	78.3%	58.7%	75.9%	65.5%	77.2%	71.6%	66.2%	76.7%	67.4%	71.7%
Cc1ccc(C)c(NC(=O)c2sc3c(=O)[nH]cnc3c2C)c1	15.8%	87.7%	98.2%	127%	101%	79.8%	70.7%	78.9%	58%	86.9%	80.2%	-36% (active)	42.8%	62.8%	68.3%	87.7%	46.2%	
N/C(=N\O)c1ncc(-c2ccc(C(F)(F)F)cc2)c(NC2CCCCCC2)n1	-48.8% [100 µM] (active)	-35.7% [100 µM] (active)		-76.5% [100 µM] (active)	-17.8% [100 µM] (active)	-77.2% [100 µM] (active)	-95% [100 µM] (active)	-43.3% [100 µM] (active)	-61.8% [100 µM] (active)	-57.3% [100 µM] (active)	-93.2% [100 µM] (active)	-84.2% [100 µM] (active)	-67.4% [100 µM] (active)	-92.8% [100 µM] (active)	-95.8% [100 µM] (active)	-95.6% [100 µM] (active)	-90.1% [100 µM] (active)	-6.06% [100 µM] (active)
Clc1ccc(-c2nc(-c3cccs3)no2)cc1	101%	95.3%	101%		99.2%	77.1%	103%	99.5%	103%	56.9%	102%	107%	91%	33.7%	97.8%	102%	103%	
COc1cc(C2C(C#N)=C(N)Oc3cc4c(cc32)OCO4)cc2c1OCO2 (stereo unspecified)	15.3%	31.4%	35.1%	41.3%		33.3%	-39.7% (active)	23%	11.2%	53.7%	34.8%	-50.6% (active)	29%	16.6%	11%	14.7%	10.9%	42.3%
CC1(C)CC(=O)c2cc3c(N)c(C(=O)Nc4ccc(Cl)cc4)sc3nc2C1	113%	103%	111%		106%	111%	111%	109%	114%	96.2%	125%	109%	109%	103%		116%	117%	
CN1C(=O)NC(Cc2c[nH]c3c(Cl)cccc23)C1=O (stereo unspecified)	101%	119%	112%	102%		108%	90.8%	103%	100%	111%	118%	114%	112%	96.2%	108%		96.6%	101%
COc1ccc2nc3cc(Cl)ccc3c(NC(=O)CSc3ccc(Cl)cc3)c2c1	-10.1% (active)	-41.4% (active)	-63.8% (active)	-87.2% (active)		-91.5% (active)	-96.4% (active)	-43.2% (active)	-65% (active)	-79.6% (active)	-98.7% (active)	-82.4% (active)	-80.4% (active)	-60% (active)	-94.4% (active)		-75.4% (active)	-96.8% (active)
CC(=O)NC1C(O[C@H]2C[C@H]3[C@@H]4CC=C5C[C@@H](O)CC[C@]5(C)[C@H]4CC[C@]3(C)[C@H]2[C@H](C)C(=O)CCC(C)C)OCC(O)C1O (stereo partly specified)	18.7%	-9.81% (active)	66.3%	74.2%		72%	72%	5.84% (active)	88.8%		31.3%	35.3%	49.4%	43.4%	31.8%	89.5%	70.1%	87.8%
COc1cc2c(cc1OC)-c1cc(OC)c(OC)cc1C(CN(C)C)C2 (stereo unspecified)	53.9% [100 µM]	67.7% [100 µM]		86% [100 µM]	6.96% [100 µM] (active)	60.7% [100 µM]	59.9% [100 µM]	10.3% [100 µM]	26.9% [100 µM]	69.3% [100 µM]	45.8% [100 µM]	63.8% [100 µM]	82.4% [100 µM]	62% [100 µM]	70.7% [100 µM]	85.6% [100 µM]	82.1% [100 µM]	-20.7% [100 µM] (active)
Cc1ccc(OC2=C(C#N)C(=N)N3C(=NN2)Sc2c(C)ccc(C)c23)cc1	98.2%	105%	104%	128%	96.2%	87.7%	117%	107%	101%	84.8%	105%	106%	102%	91%	106%		106%	
O/N=C/c1ccncc1	107%	94%	107%	116%	100%	114%	113%	107%	105%	97.3%	117%	100%	102%	97.3%	118%	102%	105%	
CCC1N=C(N)N=C(N)N1c1ccc(Cl)cc1 (stereo unspecified)	88.9%	87.5%	74.4%	119%		66.6%	104%	97%		95.7%	100%	79.5%	72.3%	91.3%	61.1%	95.4%	97.4%	103%
CN1C(=O)N(C)C2C1NN=c1s/c(=C\c3ccc(Br)cc3)c(=O)n12 (stereo unspecified)	13.5%		33.7%	56.8%	29.5%	48.1%	0.921% (active)	11.6%	17%	28.7%	50.8%	-50.4% (active)	20%	13.4%	25%	53%	23.3%	61.6%
OC(COCc1ccccc1)COCc1ccccc1	89.2%		106%	108%	103%	108%	94.7%	122%	127%	101%	98.6%	112%	110%	92.6%	99%	97.9%	105%	107%
COC(=O)[C@H](Cc1cn(C)cn1)NC(=O)[C@H](CC(C)C)NC(=O)Nc1cc(C(F)(F)F)cc(C(F)(F)F)c1	-46.5% [100 µM] (active)	-53.4% [100 µM] (active)		-98.6% [100 µM] (active)	-100% [100 µM] (active)	-89.2% [100 µM] (active)		-17.3% [100 µM] (active)	-67.3% [100 µM] (active)	-64.9% [100 µM] (active)	-95.6% [100 µM] (active)	-97.1% [100 µM] (active)	-43.6% [100 µM] (active)	-86.5% [100 µM] (active)	-98% [100 µM] (active)	-90.3% [100 µM] (active)	-95.4% [100 µM] (active)	-97% [100 µM] (active)

Reference: PubChem BioAssay (NCI)
